Test results reported in publication PMC12751014, “Non-Catalytic Inhibitors of the p38/MK2 Interface: Repurposing Approved Drugs to Target Neuroinflammation in Alzheimer’s Disease” (Journal of Medicinal Chemistry, 2025).
Among all 1,900 compounds or so, about 50 (3%) showed an effect of 50% or more. The entries come from a sample that favours strong results as a whole. *1 amine or outer side, *2 acyl side, *3 side chain or, on linkers, in order; H or OH if unused. Where a SMILES comes first, the peptide text is derived from it. Bridges are numbered along the chain shown (N, C = ends). [ ]: non-standard residue; d: D form. The star is where a group is joined. ξ: configuration not given here. pTerphenylCO(4''-OnC5H11) = CCCCCOc1ccc(-c2ccc(-c3ccc(C(=O)*)cc3)cc2)cc1; ξOrn(4,5-diOH) = O=C(C(CC(O)C(O)N[*:3])N[*:1])[*:2]; ξhTyr(βξ-OH,γξ-OH) = NC(C(=O)O)C(O)C(O)c1ccc(O)cc1; ξPro(3ξ-OH,4ξ-Me) = CC1CNC(C(=O)O)C1O; Hyp = O=C(O)[CH]1C[CH](O)CN1

target: p38/MK2 protein–protein interaction (VF-p38α / GST-MK2) (Homo sapiens, UniProt Q16539); assay: primary screen, percent of control activity; higher = less effect of the substance; set-up: species or system HEK293T cell lysate transfected with VF-p38α and GST-MK2; unclear (methods say 'quintuplet replicates')
Procedure: The TR-FRET assay was conducted in a 1536-well plate (Corning, catalog no. 3724) with HEK293T cell lysate transfected with VF-p38α and GST-MK2. Cell-lysate concentration was optimized with a titration experiment. Anti-Flag-Tb and anti-GST-d2 antibodies (Revvity, catalog no. 61FGBTLB) were used to couple p38α and MK2, respectively. A multiple-drop Combi dispenser (Thermo Scientific) combined reaction mixtures in quintuplet replicates. The TR-FRET signals were measured using a BMG Labtech PHERAstar FSX plate reader and normalized to the percent of DMSO control.

Chain of p38/MK2 protein–protein interaction (VF-p38α / GST-MK2) (Q16539 2-360 limits assumed): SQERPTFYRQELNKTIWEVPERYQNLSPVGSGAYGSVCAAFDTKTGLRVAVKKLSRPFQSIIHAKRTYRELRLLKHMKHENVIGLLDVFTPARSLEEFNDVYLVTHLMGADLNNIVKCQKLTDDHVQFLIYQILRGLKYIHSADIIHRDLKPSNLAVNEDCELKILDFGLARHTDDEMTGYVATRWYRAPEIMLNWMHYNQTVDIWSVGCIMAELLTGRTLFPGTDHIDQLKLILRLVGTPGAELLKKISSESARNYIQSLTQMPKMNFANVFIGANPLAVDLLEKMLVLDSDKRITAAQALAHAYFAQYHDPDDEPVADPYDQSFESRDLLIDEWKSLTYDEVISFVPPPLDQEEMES

Structure (SMILES)	Pct of control [%]
Cc1ccc(CNc2ncnc3ccc(-c4ccc(CO)o4)cc23)o1	69.2
O=C(CCCCCCC(=O)Nc1ccccc1)NO	102
O=C(Nc1ccncc1)c1cc([N+](=O)[O-])ccc1Cl	103
CC(COc1ccccc1)N(CCCl)Cc1ccccc1.Cl (stereo not drawn)	85.4
CC(C)(C)CC(C)(C)c1ccc(O)c(Cc2ccc(Cl)cc2Cl)c1	88.3
Cc1nn(-c2ccccc2)c(C)c1C=NN1CCN(Cc2ccccc2)CC1	85.5
S=c1nc[nH]c2nc[nH]c12	126
CC12CC3CC(C)(C1)CC(N)(C3)C2.Cl	94.2
O=C1c2c(O)cccc2C(C2OC(CO)C(O)C(O)C2O)c2cc(CO)cc(O)c21 (stereo not drawn)	92
Cc1cccc(C(C)c2cnc[nH]2)c1C.Cl (stereo not drawn) [S3060]	91.6
Cc1cc(C(C#N)c2ccc(Cl)cc2)c(Cl)cc1NC(=O)c1cc(I)cc(I)c1[O-].[Na+] (stereo not drawn)	46.2
COc1cc2nc(N3CCN(C(=O)C4CCCO4)CC3)nc(N)c2cc1OC.Cl.O.O (stereo not drawn)	23.3
CC(=O)Nc1cccc(-n2c(=O)n(C3CC3)c(=O)c3c(Nc4ccc(I)cc4F)n(C)c(=O)c(C)c32)c1	93.7
CCc1oc2ccccc2c1C(=O)c1cc(Br)c(O)c(Br)c1	103
COc1ccc(-c2nc3ccc(C4=NNC(=O)CC4C)cc3[nH]2)cc1 (stereo not drawn)	74.1
c1ccc(CNc2nc(NCc3ccccc3)c3ccccc3n2)cc1	74.5
COc1cc2nc(N(C)CCCNC(=O)C3CCCO3)nc(N)c2cc1OC.Cl (stereo not drawn)	17.9
Cc1ccc(-n2sc(=O)n(Cc3ccc(F)cc3)c2=O)cc1	114
CC1C=CC=CCCC=CC=CC=CC=CC(OC2OC(C)C(O)C(N)C2O)CC2OC(O)(CC(O)C(O)CCC(O)CC(O)CC(O)CC(=O)OC(C)C(C)C1O)CC(O)C2C(=O)O (stereo not drawn)	94.3
CC(C)c1onc(-c2c(Cl)cccc2Cl)c1COc1ccc(C=Cc2cccc(C(=O)O)c2)c(Cl)c1	16.5
CC1(COc2ccc3c(c2)ncn3-c2ccc3cccc(N4CCC(N)CC4)c3n2)COC1	47.3
Cl.NC1CC1c1ccccc1 (stereo not drawn)	91.7
CCCCCCCCc1ccc(CCC(N)(CO)CO)cc1.Cl	203
O=NN(CCCl)C(=O)NC1CCCCC1	82.9
Cl.OC(CCN1CCCCC1)(c1ccccc1)C1CC2C=CC1C2 (stereo not drawn)	117
CN(C)c1ccc(C(=O)NCCCCCCC(=O)NO)cc1	96.2

Structure (SMILES)	Pct of control [%]
CCOC(=O)c1ccc(N2NC(=O)C(=Cc3ccc([N+](=O)[O-])o3)C2=O)cc1	34.2
COc1c(C)cnc(Cn2cnc3c(Cl)nc(N)nc32)c1C	111
Cc1ccc(Cl)c(Nc2ccccc2C(=O)[O-])c1Cl.[Na+]	95.1
COc1ccccc1S(=O)(=O)Nc1ccc2c(c1)CN(C)C(=O)N2	117
COc1ccc(-c2ccc3ncc4c(c3c2)n(-c2ccc(N3CCNCC3)c(C(F)(F)F)c2)c(=O)n4C)cn1.O=C(O)C=CC(=O)O	45
CNCC(O)c1ccc(O)c(O)c1.O=C(O)C(O)C(O)C(=O)O (stereo not drawn)	92.6
Cc1cc([N+](=O)[O-])ccc1NS(=O)(=O)c1cc(Cl)ccc1Cl	87.8
CCCCCOc1ccc(-c2ccc(-c3ccc(C(=O)NC4CC(O)C(O)NC(=O)C5C(O)C(C)CN5C(=O)C(C(C)O)NC(=O)C(C(O)C(O)c5ccc(O)cc5)NC(=O)C5CC(O)CN5C(=O)C(C(C)O)NC4=O)cc3)cc2)cc1 (stereo not drawn) ({pTerphenylCO(4''-OnC5H11)}-[ξOrn(4,5-diOH)]T[Hyp][ξhTyr(βξ-OH,γξ-OH)]T[ξPro(3ξ-OH,4ξ-Me)]; lactam 1-C; configuration not given here)	11.4
Cc1ccc(C(=O)N(CCCN)C(c2nc3cc(Cl)ccc3c(=O)n2Cc2ccccc2)C(C)C)cc1 (stereo not drawn)	97.1
Cc1cccc(N(C)C(=S)Oc2ccc3ccccc3c2)c1	101
COC1C=CC=C(C)C(=O)NC2=CC(=O)C(NCCN(C)C)=C(CC(C)CC(OC)C(O)C(C)C=C(C)C1OC(N)=O)C2=O.Cl (stereo not drawn)	96.9
CC(C)(Oc1ccc(CCNC(=O)c2ccc(Cl)cc2)cc1)C(=O)O	96.7
CS(=O)(=O)c1cccc(CNc2nc(Nc3ccc4c(c3)CCC(=O)N4)ncc2C(F)(F)F)c1	34
NC(=O)Nc1cc(-c2cccc(F)c2)sc1C(=O)NC1CCCNC1 (stereo not drawn)	74.3
O=c1c(O)c(-c2ccc(O)cc2)oc2cc(O)cc(O)c12	75.1
COc1cc2nc(N3CCN(C(=O)C4COc5ccccc5O4)CC3)nc(N)c2cc1OC.CS(=O)(=O)O (stereo not drawn)	41.5
Cl.c1ccc2c(CC3=NCCN3)cccc2c1	94.8
CC1CCc2c(N3CCC(O)CC3)c(F)cc3c(=O)c(C(=O)O)cn1c23 (stereo not drawn)	90.3
c1ccc(Cn2c(-c3ccc(OCC(C4CCNCC4)n4c(-c5ccccc5)nc5ccccc54)cc3)nc3ccccc32)cc1 (stereo not drawn)	21.2
COc1cc(C(C)=O)ccc1O	90.4
CCNCC.O=C(O)Cc1ccccc1Nc1c(Cl)cccc1Cl	95.1
c1cc(-c2cnn3cc(-c4ccc(N5CCNCC5)cc4)cnc23)c2cccnc2c1	10.1
Cc1cc(Nc2ncnc3ccc(-c4ccc(CNCCS(C)(=O)=O)o4)cc23)ccc1Oc1ccn2ncnc2c1	24.2
CCOc1nc2cccc(C(=O)OC(C)OC(=O)OC3CCCCC3)c2n1Cc1ccc(-c2ccccc2-c2nn[nH]n2)cc1 (stereo not drawn)	32.4
CN1CCCC1c1cccnc1.O=C(O)C(O)C(O)C(=O)O.O=C(O)C(O)C(O)C(=O)O (stereo not drawn)	91.9
COc1ccc(C2=NC(c3ccc(Cl)cc3)C(c3ccc(Cl)cc3)N2C(=O)N2CCNC(=O)C2)c(OC(C)C)c1 (stereo not drawn) [S8065]	100

Structure (SMILES)	Pct of control [%]
CN(c1ncccc1CNc1nc(Nc2ccc3c(c2)CC(=O)N3)ncc1C(F)(F)F)S(C)(=O)=O	106
Cl.O=S(=O)(c1cccc2cnccc12)N1CCCNCC1	93.6
CC(=Cc1ccc(C(=O)O)cc1)c1ccc2c(c1)C(C)(C)CCC2(C)C	78.8
CC(C)N(CCC(=O)c1ccc2ccccc2c1)Cc1ccccc1.Cl	26.2
Cc1cc(NC(=O)c2cccc(NC(=O)C=CCN(C)C)c2)ccc1Nc1nccc(-c2cccnc2)n1	80.7
CC(C)CCN1c2nc(Nc3cc(F)c(O)c(F)c3)ncc2N(C)C(=O)C1C (stereo not drawn)	86.7
Clc1ccc(CCC(Cn2ccnc2)Sc2c(Cl)cccc2Cl)cc1.O=[N+]([O-])O (stereo not drawn)	90.3
NC(=O)N/N=C/c1ccc([N+](=O)[O-])o1	106
N#Cc1c(O)c2c(-c3ccc(-c4ccccc4O)cc3)csc2[nH]c1=O	94.7
CCC(NC(C)C)C(O)c1ccc(O)c(O)c1.CS(=O)(=O)O (stereo not drawn)	90
CCN(C(=O)c1c(O)c2c(Cl)cccc2n(C)c1=O)c1ccccc1	88.3
CC(C)(C)NC[C@H](O)COc1nsnc1N1CCOCC1.O=C(O)C=CC(=O)O	94.2
Nc1ccccc1NC(=O)c1ccc(CNC(=O)OCc2cccnc2)cc1	96.2
O=C(NCC1(c2nc(-c3ccccc3)cs2)CCOCC1)c1cccc(-c2noc(C(F)(F)F)n2)c1	114
O=C(OC1Cc2c(O)cc(O)cc2OC1c1cc(O)c(O)c(O)c1)c1cc(O)c(O)c(O)c1 (single isomer, unassigned; (-))	32.5
CN(C)CCC(c1ccc(Cl)cc1)c1ccccn1.O=C(O)C=CC(=O)O (stereo not drawn)	93.2
O=C(COc1cccc2c(=O)[nH]ccc12)c1ccccc1	89.7
CCCC(NC(=O)C(C#N)=Cc1cccc(Br)n1)c1ccccc1 (stereo not drawn)	20.3
Cc1cc2c(cc1S(N)(=O)=O)S(=O)(=O)CCC2	94.1
COC(=O)Nc1nc2ccc(Sc3ccccc3)cc2[nH]1	96.8
O=C(C=Cc1cccc(S(=O)(=O)Nc2ccccc2)c1)NO	103
CO/N=C(\C(=O)N[C@@H]1C(=O)N2C(C(=O)O)=C(CSC(=O)c3ccco3)CS[C@H]12)c1csc(N)n1.Cl	115
Cc1ccc(Nc2nccc(N(C)c3ccc4c(C)n(C)nc4c3)n2)cc1S(N)(=O)=O	84.3
COc1c(C)c(C(=O)c2ccc(N)c(C(=O)[O-])c2)n2ccccc12.[Na+]	94
CNC(=O)c1cc(Oc2ccc(NC(=O)Nc3ccc(Cl)c(C(F)(F)F)c3)cc2)ccn1.Cc1ccc(S(=O)(=O)O)cc1	69.1
Cc1ccc(Cl)cc1N(CC(=O)Nc1c(F)cccc1F)S(C)(=O)=O	91.8
